Source: paper PMC11006913

Experiments:
Experiment in all cases: PBM; 200 nM protein, PBS
Conditions in all cases: dsDNA, one strand shown
[1] = target: HOXA2 (Homo sapiens, UniProt O43364 129-215, R185T)
[2] = target: HOXA2 (Homo sapiens, UniProt O43364 129-215, R185K)
[3] = target: HOXA2 (Homo sapiens, UniProt O43364 129-215, Y150S)
[4] = target: HOXA2 (Homo sapiens, UniProt O43364 129-215)
[5] = target: HOXA4 (Homo sapiens, UniProt Q00056 201-287, W262F)
[6] = target: VAX1 (Homo sapiens, UniProt Q5SQQ9 86-172, T142I)
Chain of VAX1 (Q5SQQ9 86-172 T142I): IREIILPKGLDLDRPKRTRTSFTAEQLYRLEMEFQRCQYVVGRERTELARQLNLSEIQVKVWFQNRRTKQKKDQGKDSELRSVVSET

Chain of HOXA2 (Homo sapiens, UniProt O43364 129-215, Y150S) (O43364 129-215 Y150S): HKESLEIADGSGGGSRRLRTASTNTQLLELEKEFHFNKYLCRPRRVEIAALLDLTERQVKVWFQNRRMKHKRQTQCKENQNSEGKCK
Chain of HOXA2 (Homo sapiens, UniProt O43364 129-215, R185T) (O43364 129-215 R185T): as the sequence (O43364 129-215 Y150S) above, with S22Y, R57T counted along it
Chain of HOXA2 (Homo sapiens, UniProt O43364 129-215) (O43364 129-215): as the sequence (O43364 129-215 Y150S) above, with S22Y counted along it
Chain of HOXA2 (Homo sapiens, UniProt O43364 129-215, R185K) (O43364 129-215 R185K): as the sequence (O43364 129-215 Y150S) above, with S22Y, R57K counted along it
Chain of HOXA4 (Q00056 201-287 W262F): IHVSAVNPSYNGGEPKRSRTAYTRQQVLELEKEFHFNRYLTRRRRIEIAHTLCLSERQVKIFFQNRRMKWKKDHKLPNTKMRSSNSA

| Sequence | binding signal [1] | binding signal [2] | binding signal [3] | binding signal [4] | binding signal [5] | binding signal [6] |
| --- | --- | --- | --- | --- | --- | --- |
| CAATCACA | 9.53 upbm affinity estimate (log intensity, higher = more binding, comparable within an allelic series) | 11.8 upbm affinity estimate (log intensity, higher = more binding, comparable within an allelic series) | 10.8 upbm affinity estimate (log intensity, higher = more binding, comparable within an allelic series) | 9.4 upbm affinity estimate (log intensity, higher = more binding, comparable within an allelic series) | – | – |
| AATCAGCT | 10.1 upbm affinity estimate (log intensity, higher = more binding, comparable within an allelic series) | 11.9 upbm affinity estimate (log intensity, higher = more binding, comparable within an allelic series) | 10.7 upbm affinity estimate (log intensity, higher = more binding, comparable within an allelic series) | 9.77 upbm affinity estimate (log intensity, higher = more binding, comparable within an allelic series) | – | – |
| CTGGGGCC | 7.14 upbm affinity estimate (log intensity, higher = more binding, comparable within an allelic series) | 10.1 upbm affinity estimate (log intensity, higher = more binding, comparable within an allelic series) | 10.3 upbm affinity estimate (log intensity, higher = more binding, comparable within an allelic series) | 7.16 upbm affinity estimate (log intensity, higher = more binding, comparable within an allelic series) | – | – |
| CAGTTAAG | 9.01 upbm affinity estimate (log intensity, higher = more binding, comparable within an allelic series) | 11.5 upbm affinity estimate (log intensity, higher = more binding, comparable within an allelic series) | – | 8.89 upbm affinity estimate (log intensity, higher = more binding, comparable within an allelic series) | – | – |
| CAGCCACG | 7.22 upbm affinity estimate (log intensity, higher = more binding, comparable within an allelic series) | 10.5 upbm affinity estimate (log intensity, higher = more binding, comparable within an allelic series) | 10.4 upbm affinity estimate (log intensity, higher = more binding, comparable within an allelic series) | 7.24 upbm affinity estimate (log intensity, higher = more binding, comparable within an allelic series) | – | – |
| CCCCCTCC | 6.95 upbm affinity estimate (log intensity, higher = more binding, comparable within an allelic series) | 9.98 upbm affinity estimate (log intensity, higher = more binding, comparable within an allelic series) | 10.1 upbm affinity estimate (log intensity, higher = more binding, comparable within an allelic series) | 6.89 upbm affinity estimate (log intensity, higher = more binding, comparable within an allelic series) | – | – |
| CGTCATTA | 12.3 upbm affinity estimate (log intensity, higher = more binding, comparable within an allelic series) | 13.2 upbm affinity estimate (log intensity, higher = more binding, comparable within an allelic series) | 10.8 upbm affinity estimate (log intensity, higher = more binding, comparable within an allelic series) | 12.3 upbm affinity estimate (log intensity, higher = more binding, comparable within an allelic series) | 11.4 upbm affinity estimate (log intensity, higher = more binding, comparable within an allelic series) | – |
| AAGGCCCC | 7.25 upbm affinity estimate (log intensity, higher = more binding, comparable within an allelic series) | 10.3 upbm affinity estimate (log intensity, higher = more binding, comparable within an allelic series) | 10.3 upbm affinity estimate (log intensity, higher = more binding, comparable within an allelic series) | 7.19 upbm affinity estimate (log intensity, higher = more binding, comparable within an allelic series) | – | – |
| GCAACCCC | 7.26 upbm affinity estimate (log intensity, higher = more binding, comparable within an allelic series) | 10.1 upbm affinity estimate (log intensity, higher = more binding, comparable within an allelic series) | 10.4 upbm affinity estimate (log intensity, higher = more binding, comparable within an allelic series) | 7.17 upbm affinity estimate (log intensity, higher = more binding, comparable within an allelic series) | – | – |
| GAGCCCGC | 7.09 upbm affinity estimate (log intensity, higher = more binding, comparable within an allelic series) | 10.2 upbm affinity estimate (log intensity, higher = more binding, comparable within an allelic series) | 10.4 upbm affinity estimate (log intensity, higher = more binding, comparable within an allelic series) | 7.5 upbm affinity estimate (log intensity, higher = more binding, comparable within an allelic series) | – | – |
| GTAATGAC | 12 upbm affinity estimate (log intensity, higher = more binding, comparable within an allelic series) | 13.1 upbm affinity estimate (log intensity, higher = more binding, comparable within an allelic series) | 10.8 upbm affinity estimate (log intensity, higher = more binding, comparable within an allelic series) | 12.1 upbm affinity estimate (log intensity, higher = more binding, comparable within an allelic series) | – | 12.3 upbm affinity estimate (log intensity, higher = more binding, comparable within an allelic series) |
